HP1b binding inh: inhibitors of HP1-beta chromodomain binding to methylated histone tails; AlphaScreen HP1-beta / biotin-H3K9me3 peptide binding; P83916; Potency, µM (series often up to 114 µM), for the others: top-dose activity change, negative = inhibition, usual class: inhibitors; AID 540317; hit rate 0.56% among 390,000; further: nearly all actives have a fitted effect of over 70% in size
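Compound inhibition of the preformed complex between 50 nM HP1-beta and 50 nM biotinylated H3K9me3 peptide was read by AlphaScreen. Buffer was PBS pH 7.4 with 0.01% Tween-20. Incubations ran 30 min at room temperature, with 10 ug/mL donor/acceptor beads.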
BAZ2B block: blocks human BAZ2B | Q9UIF8 | AlphaScreen BAZ2B-H3K14Ac peptide displacement | Potency, µM (highest dose often 114 µM), for inactives: at the top dose activity change, negative = inhibition, actives largely listed as inhibitors | hit rate 4.4% among 360,000; further: on the % scale 0 is the no-effect control and ±100 the full control effect; nearly all actives have a fitted effect of over 60% in size
Target sequence (Q9UIF8 whole entry, looked up): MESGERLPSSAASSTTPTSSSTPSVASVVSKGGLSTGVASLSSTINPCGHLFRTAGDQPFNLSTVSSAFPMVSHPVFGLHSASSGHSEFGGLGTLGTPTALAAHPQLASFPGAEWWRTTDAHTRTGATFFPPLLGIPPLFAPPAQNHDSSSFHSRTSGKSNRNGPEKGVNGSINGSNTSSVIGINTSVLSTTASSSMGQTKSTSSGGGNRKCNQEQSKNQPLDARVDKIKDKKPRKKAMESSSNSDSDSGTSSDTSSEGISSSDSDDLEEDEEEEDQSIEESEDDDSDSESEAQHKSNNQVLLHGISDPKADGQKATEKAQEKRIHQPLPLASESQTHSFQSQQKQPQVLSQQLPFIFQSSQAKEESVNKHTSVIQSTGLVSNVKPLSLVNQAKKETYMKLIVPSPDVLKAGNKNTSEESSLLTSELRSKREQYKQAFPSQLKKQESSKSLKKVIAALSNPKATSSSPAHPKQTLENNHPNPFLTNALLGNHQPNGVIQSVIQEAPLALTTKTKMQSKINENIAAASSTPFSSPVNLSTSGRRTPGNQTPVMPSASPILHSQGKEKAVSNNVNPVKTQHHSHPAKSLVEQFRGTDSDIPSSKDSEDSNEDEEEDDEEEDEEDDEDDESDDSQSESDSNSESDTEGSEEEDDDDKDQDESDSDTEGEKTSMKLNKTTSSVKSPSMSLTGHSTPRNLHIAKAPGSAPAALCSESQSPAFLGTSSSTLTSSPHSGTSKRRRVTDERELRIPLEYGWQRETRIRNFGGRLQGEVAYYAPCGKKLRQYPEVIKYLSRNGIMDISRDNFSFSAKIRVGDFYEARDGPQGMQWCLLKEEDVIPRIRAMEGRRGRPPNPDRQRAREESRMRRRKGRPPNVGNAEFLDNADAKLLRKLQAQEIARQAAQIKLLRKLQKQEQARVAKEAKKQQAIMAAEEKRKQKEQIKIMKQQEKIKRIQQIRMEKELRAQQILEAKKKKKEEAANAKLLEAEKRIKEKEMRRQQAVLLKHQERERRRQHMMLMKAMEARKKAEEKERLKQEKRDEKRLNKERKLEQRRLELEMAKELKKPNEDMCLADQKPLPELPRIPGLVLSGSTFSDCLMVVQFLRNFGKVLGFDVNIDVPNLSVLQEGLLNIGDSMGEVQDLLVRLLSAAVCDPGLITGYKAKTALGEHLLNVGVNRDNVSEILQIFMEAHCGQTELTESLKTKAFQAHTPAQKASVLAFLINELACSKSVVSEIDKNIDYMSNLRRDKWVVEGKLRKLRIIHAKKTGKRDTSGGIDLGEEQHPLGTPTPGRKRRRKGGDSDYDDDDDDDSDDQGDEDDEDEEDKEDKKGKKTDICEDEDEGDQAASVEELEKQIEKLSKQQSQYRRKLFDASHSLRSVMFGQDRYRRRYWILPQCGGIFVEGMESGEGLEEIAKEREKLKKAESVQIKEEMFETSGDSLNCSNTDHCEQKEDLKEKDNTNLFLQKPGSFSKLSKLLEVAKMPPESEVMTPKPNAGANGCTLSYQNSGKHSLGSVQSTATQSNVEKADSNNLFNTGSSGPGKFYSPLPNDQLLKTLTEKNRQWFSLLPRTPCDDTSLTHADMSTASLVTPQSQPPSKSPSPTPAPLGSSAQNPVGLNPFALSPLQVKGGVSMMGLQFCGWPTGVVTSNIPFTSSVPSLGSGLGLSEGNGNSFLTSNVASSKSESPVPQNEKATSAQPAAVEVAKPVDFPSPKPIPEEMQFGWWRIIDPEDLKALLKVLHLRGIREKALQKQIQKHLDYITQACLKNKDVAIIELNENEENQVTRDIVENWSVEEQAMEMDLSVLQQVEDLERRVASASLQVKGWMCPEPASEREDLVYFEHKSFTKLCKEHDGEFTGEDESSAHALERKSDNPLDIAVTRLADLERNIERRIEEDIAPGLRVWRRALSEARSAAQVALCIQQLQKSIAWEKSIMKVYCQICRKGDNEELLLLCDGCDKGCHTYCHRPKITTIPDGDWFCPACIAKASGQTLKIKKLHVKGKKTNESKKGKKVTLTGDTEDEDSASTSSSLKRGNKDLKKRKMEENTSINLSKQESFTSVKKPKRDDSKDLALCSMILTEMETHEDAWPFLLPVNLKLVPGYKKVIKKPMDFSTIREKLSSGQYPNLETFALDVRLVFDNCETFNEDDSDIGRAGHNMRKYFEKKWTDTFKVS
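AlphaScreen displacement: compounds (up to 110uM) incubated 30 min at room temperature with a preformed 50 nM BAZ2B/50 nM biotinylated H3K14Ac peptide complex in PBS pH 7.4 with Tween-20. Donor and acceptor beads at 10 ug/mL final added, 20 min light-protected before reading.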
L3MBTL1 inh: blocks human L3MBTL1 | Q9Y468 | AlphaScreen L3MBTL1–H3K9me1 peptide binding | Potency, µM (highest dose often 57.1 µM), inactives show top-dose activity, negative = inhibition, most hits filed as inhibitors | hit rate 0.66% among 230,000 | AID 485360; further: on the % scale 0 is the no-effect control and ±100 the full control effect; nearly all actives have a fitted effect of over 60% in size
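Displacement of a biotinylated histone H3(1-15) peptide monomethylated at Lys9 (75 nM) from L3MBTL1 (50 nM) was measured by AlphaScreen after a 30 min room-temperature compound incubation; cefsulodin titration served as intraplate control.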
G9a block: G9a (human) methyltransferase inhibition; G9a H3K9 monomethylation, AlphaScreen, 2 h; hit rate 8.8% among 350,000; Potency, µM (series often up to 102 µM), without a hit: top-dose activity, negative = inhibition, usual class: inhibitors; further: on the % scale 0 is the no-effect control and ±100 the full control effect; nearly all actives have a fitted effect of over 75% in size
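Enzyme 20 nM + cpd, 15 min RT; add b-H3K9 pep 500 nM / SAM 20 uM; 2 h RT; anti-H3K9me1 Ab 0.5 ug/mL + SA donor / anti-rabbit acceptor beads 20 ug/mL each, 10 min; AlphaScreen read.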
JMJD2A Tudor: blocks the human JMJD2A Tudor domain; O75164; AlphaScreen JMJD2A-Tudor / H3K4me3 peptide binding; Potency, µM (series often up to 114 µM), for the others: top-dose activity change, negative = inhibition, actives largely listed as inhibitors; hit rate 4.4% among 390,000; further: on the % scale 0 is the no-effect control and ±100 the full control effect; nearly all actives have a fitted effect of over 50% in size
Sfp inh: blocks B. subtilis Sfp PPTase activity; Q9F4F7; Biochemical Sfp PPTase activity, qHTS; Potency, µM, for inactives: largest response in the series, negative = inhibition, usual class: inhibitors; hit rate 3.5% among 310,000;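 further: the enzyme is Sfp with the accession as filed and its product quenches rhodamine fluorescence; 0% = enzyme reaction without inhibitor and -100% = no enzyme wells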
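Buffer: 50 mM Hepes-Na pH 7.6, 10 mM MgCl2, 0.01% Nonidet P-40, 0.01% BSA. Enzyme 15 nM, pre-exposed to compound 15 min; substrates then added and fluorescence change tracked over 30 min.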
* = called active by the depositor; [ ] = remark or other dose. Shown are actives, neighbours in structure and some others; about 12% of the full set was active somewhere. The call rests on the fitted dose curve; in most records, active means well fitted curve in the direction sought with a large enough effect; inconclusive means small, poorly fitted or top-dose-only effect, or another doubt; inactive means no such curve, though single readings can be large; an effect the other way counts as inactive or inconclusive. Potency means the concentration at half of the fitted maximal effect.

How did Cn1c(=O)c2c(nc(CN3CCN(Cc4ccccc4)CC3)n2Cc2cccc(Cl)c2)n(C)c1=O do in these assays?
HP1b binding inh: 22%; BAZ2B block: -39%; L3MBTL1 inh: -10%; G9a block: 40µM*; JMJD2A Tudor: -29%; Sfp inh: -1%

Results for CCOC(=O)C1=C(CS(=O)(=O)c2ccc(F)c(C)c2)NC(=O)NC1c1ccc(O)c(O)c1 (centres undefined) ?
HP1b binding inh: 22%; BAZ2B block: inconclusive; L3MBTL1 inh: -7%; G9a block: 25µM*; JMJD2A Tudor: -21%; Sfp inh: -27%

How did CCCCC[C@@H]1C=C(C(=O)O)[C@H](c2ccc(C)cc2)N1S(=O)(=O)c1ccc(C)cc1 do in these assays?
HP1b binding inh: 0%; L3MBTL1 inh: 7%; JMJD2A Tudor: 89µM*

Results for COC(=O)C1=C[C@@H](C(=O)OC)C2C3=C(C(=O)[C@@]2(C)NC(=O)c2ccccc2)[C@H](c2ccccc2)[C@@H]2C(=O)N(c4ccccc4)C(=O)[C@@H]2[C@@H]3C1 (some centres undefined) ?
HP1b binding inh: 38%; JMJD2A Tudor: -21%; Sfp inh: 22%

Results for CCN(CC)C(=O)CSc1nc(N)c(C(=O)Nc2ccc(OC)cc2)s1 ?
HP1b binding inh: 10%; BAZ2B block: -24%; L3MBTL1 inh: 0%; G9a block: -5%[59 µM]; JMJD2A Tudor: -27%; Sfp inh: 1%

Results for CCOc1cc(C2C(C(=O)N3CCOCC3)=C(C)NC3=C2C(=O)CCC3)ccc1O (centres undefined) ?
HP1b binding inh: 5%; BAZ2B block: 7%; G9a block: -40%[59 µM]; JMJD2A Tudor: -15%; Sfp inh: 7%

Results for CCOC(=O)N/N=C(C)/C=C/c1ccco1 ?
HP1b binding inh: 42%; BAZ2B block: 3%; L3MBTL1 inh: 11%; G9a block: 11µM*; JMJD2A Tudor: -13%; Sfp inh: -1%

How did CC(=O)NC1CCCN(O)C(=O)/C=C(\C)CCOC(=O)C(NC(C)=O)CCCN(O)C(=O)/C=C(\C)CCOC(=O)C(NC(C)=O)CCCN(O)C(=O)/C=C(\C)CCOC1=O (centres undefined) do in these assays?
HP1b binding inh: 78%; BAZ2B block: -22%; L3MBTL1 inh: 26%; G9a block: -107%[59 µM]; JMJD2A Tudor: 1%; Sfp inh: 56µM*

Results for Cc1cccc(C)c1OC(=O)CSc1nnc(-c2cccs2)o1 ?
HP1b binding inh: 9%; BAZ2B block: -19%; G9a block: inconclusive; JMJD2A Tudor: -23%

What do the screens show for `CCCc1c(C(=O)Nc2ccc(C(F)(F)F)cc2)cnn1-c1ccccc1`?
HP1b binding inh: 43%; BAZ2B block: 2%; L3MBTL1 inh: -4%; G9a block: 33%; JMJD2A Tudor: -6%; Sfp inh: 7%

How did COc1ccc(C(=O)c2oc3ccccc3c2NC(=O)COc2ccc(C)cc2)cc1 do in these assays?
HP1b binding inh: 28%; BAZ2B block: 0%; G9a block: -6%[59 µM]; JMJD2A Tudor: -2%

Results for Cc1ccc(S(=O)(=O)c2nc(-c3ccccc3)oc2SCC(=O)NC2CCCCC2)cc1 ?
HP1b binding inh: 25%; BAZ2B block: 1%; G9a block: -6%[59 µM]; JMJD2A Tudor: 2%

What do the screens show for `Oc1ccc(-c2csc(Nc3ccccn3)n2)cc1`?
HP1b binding inh: 3%; BAZ2B block: inconclusive; L3MBTL1 inh: -10%; G9a block: 71µM*; JMJD2A Tudor: -27%; Sfp inh: 3%

What do the screens show for `CCOc1ccccc1CNC(=O)c1ccc2c(c1)nc1n2CCCCC1`?
HP1b binding inh: 34%[57 µM]; BAZ2B block: 0%; G9a block: 5%[59 µM]; JMJD2A Tudor: -2%

How did CCOC(=O)c1cnn(-c2cccc(Cl)c2)c1C1CCN(C(=O)OC(C)(C)C)CC1 do in these assays?
HP1b binding inh: 61%; G9a block: 1%[59 µM]; JMJD2A Tudor: 5%

Results for COc1cccc(N2CCN(CC(=O)Nc3nnc(-c4ccccc4)s3)CC2)c1 ?
HP1b binding inh: -20%; BAZ2B block: inconclusive; L3MBTL1 inh: -22%; G9a block: -6%[59 µM]; JMJD2A Tudor: 89µM*; Sfp inh: -1%

What do the screens show for `CCn1cc(C(=O)NCc2ccco2)c(=O)c2cc(F)c(N3CCN(C(=O)c4ccco4)CC3)cc21`?
HP1b binding inh: 24%; BAZ2B block: 56µM*; L3MBTL1 inh: 26%[11.4 µM]; G9a block: 14µM*; JMJD2A Tudor: -30%; Sfp inh: inconclusive

Results for Cc1ccc2c(=O)cc(C(=O)Nc3ccc(S(=O)(=O)N4CCCCCC4)cc3)oc2c1 ?
HP1b binding inh: 8%; BAZ2B block: 1%; G9a block: 1%[59 µM]; JMJD2A Tudor: -14%

Results for Cc1cc(Cl)ccc1OCC(=O)N(Cc1sccc1C)C1CCS(=O)(=O)C1 (centres undefined) ?
HP1b binding inh: 16%; BAZ2B block: -7%; G9a block: 8%[59 µM]; JMJD2A Tudor: -16%

What do the screens show for `CCCC(=O)Nc1nnc(-c2cccc(OCC)c2)s1`?
HP1b binding inh: 12%; BAZ2B block: -2%; L3MBTL1 inh: 6%; G9a block: 21%; JMJD2A Tudor: -11%; Sfp inh: 15%

How did COc1ccc(N2CCN(CCCNC(=O)C3(S(=O)(=O)c4ccc(Cl)cc4)CC3)CC2)cc1 do in these assays?
HP1b binding inh: inconclusive; BAZ2B block: inconclusive; L3MBTL1 inh: -3%; G9a block: inconclusive; JMJD2A Tudor: 50µM*; Sfp inh: -9%

How did CCCCN(CC)C(=O)c1c[nH]c2ccc(S(=O)(=O)N(C)c3ccc(Cl)cc3)cc2c1=O do in these assays?
HP1b binding inh: 14%; BAZ2B block: 1%; G9a block: 9%[59 µM]; JMJD2A Tudor: -16%

What do the screens show for `Cn1c(=O)c2c(nc(CN3CCN(c4ccccc4F)CC3)n2Cc2ccccc2F)n(C)c1=O`?
HP1b binding inh: 23%; G9a block: 2%[59 µM]; JMJD2A Tudor: -14%

How did CCN(CC)C(=O)CSc1nc2c(sc(=S)n2-c2ccccc2)c(=O)n1Cc1ccco1 do in these assays?
HP1b binding inh: -31%; BAZ2B block: 56µM*; G9a block: 40µM*; JMJD2A Tudor: -28%; Sfp inh: 40µM*

What do the screens show for `COCCCNC(=O)c1sc2nc(C)c(C(=O)Nc3ccc(C)cc3C)c(-c3ccc(Cl)cc3)c2c1N`?
HP1b binding inh: 74%; BAZ2B block: 16%; G9a block: -2%[59 µM]; JMJD2A Tudor: -12%

What do the screens show for `c1ccc2c(CNc3ccc(CNc4ncn[nH]4)cc3)cccc2c1`?
HP1b binding inh: inconclusive; BAZ2B block: 45µM*; L3MBTL1 inh: -11%; G9a block: inconclusive; JMJD2A Tudor: 56µM*; Sfp inh: -12%

Results for CCCCCCCN1C(N(C)C)=NC[C@@H]1Cc1ccccc1 ?
HP1b binding inh: -36%; BAZ2B block: 10%; L3MBTL1 inh: 8%; G9a block: 12%[2.33 µM]; JMJD2A Tudor: -20%

What do the screens show for `Cc1nc2nc(SCc3ccc(F)cc3Cl)nn2c(C)c1Cc1ccccc1`?
HP1b binding inh: 36%; BAZ2B block: 16%; G9a block: 13%[59 µM]; JMJD2A Tudor: -2%

Results for CC(=O)/C(=N/Nc1cccc(Cl)c1)Sc1nnc(C(O)c2ccccc2)n1-c1ccccc1 (centres undefined) ?
HP1b binding inh: 35%; BAZ2B block: -38%; L3MBTL1 inh: -7%; G9a block: inconclusive; JMJD2A Tudor: -17%; Sfp inh: 3%

How did O=C1SC(SCc2ccccc2)=N/C1=C\c1ccc(C(=O)O)cc1 do in these assays?
HP1b binding inh: -11%; BAZ2B block: inconclusive; L3MBTL1 inh: inconclusive; JMJD2A Tudor: inconclusive; Sfp inh: 56µM*

What do the screens show for `CCN1C(=O)/C(=C2\C=Cc3ccccc3N2CC)SC1=S`?
HP1b binding inh: 3.2µM*; BAZ2B block: 8.9µM*; L3MBTL1 inh: inconclusive; G9a block: inconclusive; JMJD2A Tudor: 2.8µM*; Sfp inh: -29%

Source: PubChem BioAssay
